# Calls of active or inactive are those of the source. How the calls were made is not given here.
# Test system: Botulinum neurotoxin type F light chain protease (Clostridium botulinum)
# Assay: Clostridium botulinum type F light chain protease inhibitors, microsphere substrate cleavage, validation (AID 588459)
# Conditions: multiplex microsphere protease substrate cleavage assay, flow cytometry; at 10 µM; active compounds read high
row,Compound,inhibition
1,O=P(c1ccccc1)(c1ccccc1)c1nc(-c2ccc(Cl)cc2)oc1N1CCOCC1,-1% (inactive)
2,CC1(C)Cc2ccccc2C(C(Cc2ccccc2)C(N)=O)=N1 (centres undefined),0.5% (inactive)
3,CC1(C)O[C@@H]2C[C@H]3[C@@H]4C[C@H](F)C5=CC(=O)C=C[C@]5(C)[C@@]4(F)[C@@H](O)C[C@]3(C)[C@]2(C(=O)CO)O1,-0.5% (inactive)
4,COc1ccccc1C(CC(=O)Nc1ccccc1C)c1ccc(OC(C)C)cc1 (centres undefined),-0.1% (inactive)
5,C[C@H]1C[C@@H]2[C@H]([C@@H](O)C[C@@]3(C)[C@H]2CC[C@]3(O)C(=O)CO)[C@@]2(C)C=CC(=O)C=C12,-2.2% (inactive)
6,CC(=O)[C@H]1CC[C@H]2[C@@H]3CCC4=CC(=O)CC[C@]4(C)[C@H]3CC[C@]12C,2.7% (inactive)
7,CC[C@]1(O)CC2CN(CCc3c([nH]c4ccccc34)[C@@](C(=O)OC)(c3cc4c(cc3OC)N(C=O)[C@H]3[C@@](O)(C(=O)OC)[C@H](OC(C)=O)[C@]5(CC)C=CCN6CC[C@]43[C@@H]65)C2)C1 (some centres undefined),1.5% (inactive)
8,CC(=O)OCC(=O)[C@@]1(O)CC[C@H]2[C@@H]3CCC4=CC(=O)CC[C@]4(C)[C@H]3[C@@H](O)C[C@@]21C,-3.3% (inactive)
9,CCOc1ccc(C(=O)N2CCCC2C(=O)O)cc1 (centres undefined),-1.3% (inactive)
10,Cc1cc(-c2nn(-c3ccccc3F)cc2CN2CCCC(O)C2)c(C)s1 (centres undefined),3% (inactive)
11,CN(C)[C@@H]1C(=O)C(C(=O)NCN2CCCC2)=C(O)[C@@]2(O)C(=O)C3=C(O)c4c(O)cccc4[C@@](C)(O)C3CC12 (some centres undefined),-4.8% (inactive)
12,Nc1[nH]c(=O)ncc1F,1.1% (inactive)
13,Oc1ccc(COCc2ccccc2)c2cccnc12,-2% (inactive)
14,Nc1cccc(C(=O)O)c1,-0.6% (inactive)
15,CCc1c(C(C)=O)oc2ccc3c(C)cc(=O)oc3c12,-1.2% (inactive)
16,CC(=O)NC1C(OCCOc2ccc(Cl)cc2Cl)OC(COC(C)=O)C(OC(C)=O)C1OC(C)=O (centres undefined),-1.5% (inactive)
17,O=C(O)CCCN1C(=O)NC2NC(=O)NC21 (centres undefined),0.1% (inactive)
18,OC[C@@H](O)[C@@H](O[C@H]1O[C@H](CO)[C@@H](O)[C@H](O)[C@H]1O)[C@H](O)[C@@H](O)CO,3.7% (inactive)
19,CC(=O)[C@@]1(O)CC[C@H]2[C@@H]3CCC4=CC(=O)CC[C@]4(C)[C@H]3[C@@H](O)C[C@@]21C,2.3% (inactive)
20,CC12CCC(C(=O)N(CCC#N)CCC#N)(CC1=O)C2(C)C (centres undefined),2.1% (inactive)
21,COc1ccccc1N=CC1=C(O)CC(c2ccccc2)CC1=O (centres undefined),0.8% (inactive)
22,CC(=O)N1c2ccccc2C(C)=CC1(C)C,2.3% (inactive)
23,CCOc1ccc2oc(-c3ccccc3)c(C(=O)O)c2c1,-1.1% (inactive)
24,COc1ccc(O)c(N)c1,-8.6% (inactive)

# Target: Botulinum neurotoxin type A (Clostridium botulinum) (UniProt P0DPI0)
# Sequence (P0DPI0 whole entry, looked up): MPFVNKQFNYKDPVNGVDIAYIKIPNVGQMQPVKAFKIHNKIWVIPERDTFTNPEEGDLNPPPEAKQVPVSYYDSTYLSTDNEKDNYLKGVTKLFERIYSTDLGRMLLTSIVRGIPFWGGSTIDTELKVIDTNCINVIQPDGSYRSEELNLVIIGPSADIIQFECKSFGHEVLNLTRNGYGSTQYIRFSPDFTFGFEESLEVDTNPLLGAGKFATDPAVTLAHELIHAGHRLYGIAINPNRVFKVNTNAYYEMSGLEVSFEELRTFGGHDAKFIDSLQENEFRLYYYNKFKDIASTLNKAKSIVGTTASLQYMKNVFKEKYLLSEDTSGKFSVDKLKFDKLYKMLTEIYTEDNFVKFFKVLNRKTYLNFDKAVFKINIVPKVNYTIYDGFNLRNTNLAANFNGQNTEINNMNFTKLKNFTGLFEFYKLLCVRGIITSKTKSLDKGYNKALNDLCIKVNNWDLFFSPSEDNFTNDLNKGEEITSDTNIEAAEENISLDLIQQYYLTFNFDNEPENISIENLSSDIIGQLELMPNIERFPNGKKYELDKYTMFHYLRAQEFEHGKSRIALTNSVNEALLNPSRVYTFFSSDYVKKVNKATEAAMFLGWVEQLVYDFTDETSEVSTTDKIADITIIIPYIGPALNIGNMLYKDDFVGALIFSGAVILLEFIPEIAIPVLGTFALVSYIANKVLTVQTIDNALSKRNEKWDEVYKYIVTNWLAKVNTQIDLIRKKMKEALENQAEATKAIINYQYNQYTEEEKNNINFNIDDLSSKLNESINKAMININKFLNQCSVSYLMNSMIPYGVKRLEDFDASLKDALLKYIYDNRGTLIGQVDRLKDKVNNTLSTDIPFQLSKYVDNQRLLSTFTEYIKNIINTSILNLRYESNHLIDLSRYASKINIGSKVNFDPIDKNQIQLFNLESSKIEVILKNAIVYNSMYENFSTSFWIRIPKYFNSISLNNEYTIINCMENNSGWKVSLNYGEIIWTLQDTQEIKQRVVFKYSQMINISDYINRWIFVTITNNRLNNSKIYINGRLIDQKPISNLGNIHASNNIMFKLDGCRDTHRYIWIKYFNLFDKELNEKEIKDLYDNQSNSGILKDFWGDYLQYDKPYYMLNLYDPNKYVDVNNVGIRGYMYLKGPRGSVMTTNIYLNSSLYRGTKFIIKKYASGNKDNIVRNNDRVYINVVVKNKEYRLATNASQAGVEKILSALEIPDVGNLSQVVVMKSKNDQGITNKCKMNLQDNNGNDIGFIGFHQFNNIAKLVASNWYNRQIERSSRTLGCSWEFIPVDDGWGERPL
# Assay: BoNT/A light chain protease inhibitors, biochemical, multiplex microsphere flow cytometry, validation set (AID 588460)
# Conditions: at 10 µM, active compounds read high
row,Compound,inhibition
1,COc1ccc2[nH]cc(C3N4CC5(C)CN3CC(C)(C4)C5=O)c2c1 (centres undefined),-0.2% (inactive)
2,COc1cc2c(cc1OC)C1(CCCC1)CNC2c1cccc([N+](=O)[O-])c1 (centres undefined),0.1% (inactive)
3,O=C(O)CP(=O)(O)O,0.3% (inactive)
4,O=C(O)CCn1c(=S)n(CCC(=O)O)c2ccccc21,0.3% (inactive)
5,CC(=O)OCC(=O)[C@@]1(O)[C@H](C)C[C@H]2[C@@H]3CCC4=CC(=O)C=C[C@]4(C)[C@@]3(F)[C@@H](O)C[C@@]21C,0.4% (inactive)
6,O=C1C(Cc2c[nH]c3ccccc23)NC(=S)N1Cc1ccccc1 (centres undefined),0.3% (inactive)
7,COc1ccc(/C=C/C(=O)Nc2ccccc2C(=O)O)cc1OC,-0.9% (inactive)
8,O=C(Cc1cccc2ccccc12)N1CC[C@@]2(O)CCCC[C@H]2C1,0.2% (inactive)
9,O=C(O)c1ccc(C(=O)C(=O)c2ccccc2)cc1,1.8% (inactive)
10,CCN(CC)CCNC(=O)c1cc(S(C)(=O)=O)ccc1OC,1.8% (inactive)
11,Cn1c(=O)c(C(=O)NCCO)c(O)c2ccccc21,-0.1% (inactive)
12,O=C1Nc2ccc3sc4ccccc4c3c2C1=O,-0.8% (inactive)
13,O=C(CCC1CCCN(C(=O)c2ccsc2)C1)NCc1ccc(F)c(F)c1 (centres undefined),-0.6% (inactive)
14,COc1cccc(CC2CC(=O)N(c3ccc4c(C)cc(=O)oc4c3)C2=O)c1 (centres undefined),-0.1% (inactive)
15,N/C(=N\OC(=O)CCCOc1ccc(Cl)cc1Cl)c1ccccn1,-0.3% (inactive)
16,CSCCC(NC(=O)OC(C)(C)C)C(=O)Oc1ccc2c(=O)c(-c3ccc4c(c3)OCCO4)coc2c1 (centres undefined),-0.4% (inactive)
17,O=P(c1ccccc1)(c1ccccc1)c1nc(-c2ccc(Cl)cc2)oc1N1CCOCC1,-1.2% (inactive)
18,CC1(C)Cc2ccccc2C(C(Cc2ccccc2)C(N)=O)=N1 (centres undefined),1.1% (inactive)
19,CC1(C)O[C@@H]2C[C@H]3[C@@H]4C[C@H](F)C5=CC(=O)C=C[C@]5(C)[C@@]4(F)[C@@H](O)C[C@]3(C)[C@]2(C(=O)CO)O1,0.1% (inactive)
20,COc1ccccc1C(CC(=O)Nc1ccccc1C)c1ccc(OC(C)C)cc1 (centres undefined),-0.8% (inactive)

row,Compound,inhibition
1,C[C@H]1C[C@@H]2[C@H]([C@@H](O)C[C@@]3(C)[C@H]2CC[C@]3(O)C(=O)CO)[C@@]2(C)C=CC(=O)C=C12,0.7% (inactive)
2,CC(=O)[C@H]1CC[C@H]2[C@@H]3CCC4=CC(=O)CC[C@]4(C)[C@H]3CC[C@]12C,1.5% (inactive)
3,CC[C@]1(O)CC2CN(CCc3c([nH]c4ccccc34)[C@@](C(=O)OC)(c3cc4c(cc3OC)N(C=O)[C@H]3[C@@](O)(C(=O)OC)[C@H](OC(C)=O)[C@]5(CC)C=CCN6CC[C@]43[C@@H]65)C2)C1 (some centres undefined),0% (inactive)
4,CC(=O)OCC(=O)[C@@]1(O)CC[C@H]2[C@@H]3CCC4=CC(=O)CC[C@]4(C)[C@H]3[C@@H](O)C[C@@]21C,-3.5% (inactive)
5,CCOc1ccc(C(=O)N2CCCC2C(=O)O)cc1 (centres undefined),0.5% (inactive)
6,Cc1cc(-c2nn(-c3ccccc3F)cc2CN2CCCC(O)C2)c(C)s1 (centres undefined),0.2% (inactive)
7,CN(C)[C@@H]1C(=O)C(C(=O)NCN2CCCC2)=C(O)[C@@]2(O)C(=O)C3=C(O)c4c(O)cccc4[C@@](C)(O)C3CC12 (some centres undefined),-5.7% (inactive)
8,Nc1[nH]c(=O)ncc1F,-0.5% (inactive)
9,Oc1ccc(COCc2ccccc2)c2cccnc12,-3.5% (inactive)
10,Nc1cccc(C(=O)O)c1,-0.3% (inactive)
11,CCc1c(C(C)=O)oc2ccc3c(C)cc(=O)oc3c12,-2.4% (inactive)
12,CC(=O)NC1C(OCCOc2ccc(Cl)cc2Cl)OC(COC(C)=O)C(OC(C)=O)C1OC(C)=O (centres undefined),-0.3% (inactive)
13,O=C(O)CCCN1C(=O)NC2NC(=O)NC21 (centres undefined),-0.8% (inactive)
14,OC[C@@H](O)[C@@H](O[C@H]1O[C@H](CO)[C@@H](O)[C@H](O)[C@H]1O)[C@H](O)[C@@H](O)CO,0.6% (inactive)
15,CC(=O)[C@@]1(O)CC[C@H]2[C@@H]3CCC4=CC(=O)CC[C@]4(C)[C@H]3[C@@H](O)C[C@@]21C,-1.1% (inactive)
16,CC12CCC(C(=O)N(CCC#N)CCC#N)(CC1=O)C2(C)C (centres undefined),-1.2% (inactive)
17,COc1ccccc1N=CC1=C(O)CC(c2ccccc2)CC1=O (centres undefined),2.2% (inactive)
18,CC(=O)N1c2ccccc2C(C)=CC1(C)C,-0.7% (inactive)
19,CCOc1ccc2oc(-c3ccccc3)c(C(=O)O)c2c1,-0.2% (inactive)
20,COc1ccc(O)c(N)c1,-3.6% (inactive)
